{"source": "PubChem BioAssay (NCI)", "note": "The panel holds about 79,000 compounds, 15% with a hit somewhere; the sample as a whole holds those more often. Activity calls are given as the source filed them. Rule as the data show it: active = growth inhibition above about 70%; inactive = the rest.", "data": [{"assay": "NCI Yeast Anticancer Drug Screen. Data for the rad50 strain (AID 155);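 also: 0% = growth of vehicle-only cultures of the same strain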", "details": "S. cerevisiae rad50 strain growth inhibition; at 50.0 µM; hits give high values", "in_short": "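Genetically altered yeast (DNA repair pathway); compound treatment; growth inhibition vs vehicle ctrl.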", "values": [{"molecule": "CC=C(c1ccccc1)c1ccccc1", "growth inhibition": "-34% (inactive)"}, {"molecule": "CC(=O)c1ccc2c(c1)-c1ccc(C(C)=O)cc1-2", "growth inhibition": "-11.9% (inactive)"}, {"molecule": "N#Cc1n[nH]n(C2CCCCC2)c1=O", "growth inhibition": "-29.4% (inactive)"}, {"molecule": "CCC(C1=CCCCC1)c1nc2c([nH]1)c(=O)n(C)c(=O)n2C", "note": "(configuration not stated)", "growth inhibition": "7.95% (inactive)"}, {"molecule": "CCCCNS(=O)(=O)c1ccccc1", "growth inhibition": "7.95% (inactive)"}, {"molecule": "CSc1ccc(NC(=O)NNP(=S)(Oc2ccc(C(C)(C)C)cc2)Oc2ccc(C(C)(C)C)cc2)cc1", "growth inhibition": "-10.7% (inactive)"}, {"molecule": "CC(C(=O)O)C1(O)CCCCC1", "note": "(configuration not stated)", "growth inhibition": "0.6% (inactive)"}, {"molecule": "CC(C)(N)COC(=O)c1ccc([N+](=O)[O-])cc1", "growth inhibition": "3.4% (inactive)"}, {"molecule": "C=CCOC(=O)NC(Cc1ccc(O)cc1)C(=O)O", "note": "(configuration not stated)", "growth inhibition": "-0.05% (inactive)"}, {"molecule": "C/C(CC(=O)Nc1ccc(C)c(C)c1)=N\\NC(N)=O", "growth inhibition": "-31.9% (inactive)"}, {"molecule": "O=C(c1ccccc1)C(O)(c1ccccc1)C(c1ccccc1)c1ccccc1", "note": "(configuration not stated)", "growth inhibition": "5.8% (inactive)"}, {"molecule": "CC(=O)OC1COC(n2cnc3c(N)ncnc32)C(OC(C)=O)C1OC(C)=O", "note": "(configuration not stated)", "growth inhibition": "5.3% (inactive)"}, {"molecule": "O=C(Nc1cccc2ccccc12)c1ccc(Cl)c(Cl)c1", "growth inhibition": "38.6% (inactive)"}, {"molecule": "[O-][n+]1c2ccccc2nn1-c1ccccc1", "growth inhibition": "-9.1% (inactive)"}, {"molecule": "COc1ccc(/C=C2/SC(=Nc3ccccc3)N(NC(=O)Cc3ccccc3)C2=O)c(OC)c1", "growth inhibition": "-17.9% (inactive)"}, {"molecule": "CCOc1c(Cc2ccccc2)c(=O)n2c3ccccc3n3c(=O)n(C)c(=O)c1c23", "growth inhibition": "-5.8% (inactive)"}, {"molecule": "CCCCc1noc(N)c1SCC", "growth inhibition": "5.45% (inactive)"}]}]}
